Assay outcomes: PubChem, several laboratories
Myeloid diff 2: myeloid differentiation induction | 1% of 360,000 active | calls only at 10 µM | ER-HoxA9 myeloid progenitors, lysozyme-GFP differentiation, flow cytometry;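 active = normalized GFP-positive differentiation at or above the plate's own cutoff, the solvent-only control mean plus 3 SD; inconclusive = no clear call, values can overlap the other calls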;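 also: cells exposed to compound for four days before flow analysis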
TPT1 inh: C. albicans TPT1 enzyme inhibition; inhibition, % at 5 µM; 0.81% of 300,000 active; recombinant caTPT1, FP RNA substrate dephosphorylation;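 active = inhibition above the mean of all tested compounds plus 3 SD, set per screening campaign, cut at about 24% in these data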
HNF4A DNA FP: change in binding of human HNF4 alpha to DNA. activity change, % at 10 µM. AID 1224865. HNF4a-FITC DNA binding, fluorescence polarization, 1 h. 0.3% of 360,000 active; in the data active = activity change above about 30%, passing the limit was not always enough
Target sequence (P41235 whole entry, looked up): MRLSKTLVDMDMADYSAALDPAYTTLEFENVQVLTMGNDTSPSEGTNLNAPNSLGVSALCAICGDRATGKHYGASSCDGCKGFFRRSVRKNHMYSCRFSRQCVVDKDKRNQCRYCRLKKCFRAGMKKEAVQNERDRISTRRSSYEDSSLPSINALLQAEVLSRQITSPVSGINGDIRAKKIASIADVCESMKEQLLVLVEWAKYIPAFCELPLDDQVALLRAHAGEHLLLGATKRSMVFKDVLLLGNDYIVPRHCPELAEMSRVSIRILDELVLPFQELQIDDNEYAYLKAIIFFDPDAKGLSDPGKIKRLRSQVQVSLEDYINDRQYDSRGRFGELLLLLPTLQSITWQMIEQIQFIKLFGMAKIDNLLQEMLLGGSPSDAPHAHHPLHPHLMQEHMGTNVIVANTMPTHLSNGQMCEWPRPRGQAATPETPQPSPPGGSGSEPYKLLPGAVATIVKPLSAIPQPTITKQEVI
Rpn11 inh: inhibitors of human proteasome Rpn11 | O00487 | human 26S proteasome, Ub4-pepOG fluorescence polarization; 20S core pre-blocked with epoxomicin | inhibition, % at 20 µM | 0.59% of 360,000 active;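 active = inhibition at 20 µM, scaled to each plate's controls, above about 33%, limit read from the data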
TPT1 inh confirm: TPT1 (C. albicans) inhibition, confirmation. AID 2149. shares compounds with TPT1 inh. inhibition, % at 5 µM. 74% of 2,400 active. recombinant caTPT1, fluorescence polarization, RNase T1 coupled;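 active = inhibition above the primary screen limit, the mean inhibition of all tested compounds plus 3 SD, cut at about 25% in these data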
RNase T1 inh: RNase T1 inhibition in TPT1 counter-screen; 83% of 2,400 active; inhibition, % at 5 µM; RNase T1 cleavage, fluorescence polarization, 1536-well; shares compounds with TPT1 inh;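 active = inhibition above the solvent-only control well mean plus 3 SD, limit set per screening run, cut at about 23% in these data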;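 also: inhibitors block cleavage so intact labeled substrate keeps polarization high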
Target sequence (P00651 whole entry, looked up): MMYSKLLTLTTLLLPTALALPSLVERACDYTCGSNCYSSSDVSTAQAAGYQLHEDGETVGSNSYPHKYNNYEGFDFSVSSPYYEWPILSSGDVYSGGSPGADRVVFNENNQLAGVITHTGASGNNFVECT
Each line names hits and unclear results; the compound was inactive in the other large screens (follow-up assays come after a bar, where shown). A selection: hits, their analogues and other compounds. The true share with any hit is near 2.1%.

C[C@]12CCC3C(CC[C@H]4C[C@H](O)CC[C@]34C)C1[C@@H](O)C[C@@H]2O (some centres undefined)	none (no result: TPT1 inh)
C=C(C)[C@@]12OC3(c4ccccc4)O[C@@H]1C1[C@@H]4O[C@]4(CO)[C@@H](O)[C@]4(O)C(=O)C(C)=C[C@H]4[C@@]1(O3)[C@H](C)[C@H]2OC(=O)/C=C/C=C/c1ccccc1 (some centres undefined)	Myeloid diff 2 inconclusive
C=CCN1C(=O)NC(=O)/C(=C/c2cccn2C)C1=O	TPT1 inh 52 | TPT1 inh confirm inactive | RNase T1 inh inactive
CCOc1ccc(-n2c(O)c(C=Nc3ccc(N4CCOCC4)cc3)c(=O)[nH]c2=O)cc1	none
O=C1NC(=O)N(c2ccc(Br)cc2)C(=O)/C1=C/c1ccsc1	TPT1 inh 30 | TPT1 inh confirm inactive | RNase T1 inh inactive
CC1=NN(c2ccccc2)C(=O)C1/C=C1/C(=O)NC(=O)N(c2cc(C)cc(C)c2)C1=O (centres undefined)	TPT1 inh 29 | TPT1 inh confirm 32 | RNase T1 inh 50
CNC(=O)Oc1cccc(-c2cn3cc(OC(=O)NC)ccc3n2)c1	none
CC12CCC(O)CC1CCC1C2CCC2(C)C(C(=O)CO)CCC12 (centres undefined)	none (no result: TPT1 inh)
CCCCn1c(O)c(C(=O)/C=C/c2c[nH]c3ccccc23)c(=O)[nH]c1=O	Myeloid diff 2 active, TPT1 inh 121 (not shown: Rpn11 inh) | TPT1 inh confirm 178 | RNase T1 inh 161
Cn1cccc1/C=C1/C(=O)NC(=O)N(Cc2ccccc2)C1=O	none
CCn1c(O)c(/C=N/NC(=O)c2ccccc2)c(=O)n(CC)c1=S	TPT1 inh 94 | TPT1 inh confirm 26 | RNase T1 inh 34
CCC1C(c2cc(OC)c(OC)c(OC)c2)c2cc3c(cc2OC1N1CCCC1)OCO3 (centres undefined)	none (no result: Myeloid diff 2, TPT1 inh)
CCN(CC)c1ccc(N=Cc2c(O)n(-c3ccc(Cl)cc3)c(=O)[nH]c2=O)cc1	TPT1 inh 27 (not shown: Rpn11 inh) | TPT1 inh confirm 58 | RNase T1 inh 72
CC(C)n1c(=O)c(C=Nc2cccc([N+](=O)[O-])c2)c(O)n(CCc2ccccc2)c1=O	TPT1 inh 43 | TPT1 inh confirm inactive | RNase T1 inh inactive
CN1C(=O)C(=Cc2ccc(N3CCCCCC3)o2)C(=O)N(C)C1=S	Myeloid diff 2 active, TPT1 inh 140 (not shown: Rpn11 inh) | TPT1 inh confirm 118 | RNase T1 inh 122
O=C1NC(=O)N(c2ccccc2F)C(=O)/C1=C/c1cn(CC(=O)N2CCOCC2)c2ccccc12	TPT1 inh 28 (no result: Myeloid diff 2, HNF4A DNA FP, Rpn11 inh) | TPT1 inh confirm inactive | RNase T1 inh inactive
Nc1ccccc1Cl	none (no result: TPT1 inh)
C[C@]12CCC(=O)C[C@H]1CC[C@@H]1[C@@H]2CC[C@]2(C)C(=O)CC[C@@H]12	none (no result: TPT1 inh)
CC1(C)OC(c2ccccc2)=C/C(=C/C=C2C(=O)NC(=S)NC2=O)O1	TPT1 inh 129 (no result: Myeloid diff 2, HNF4A DNA FP, Rpn11 inh) | TPT1 inh confirm 77 | RNase T1 inh 76
C=CCN1C(=O)NC(=O)/C(=C/c2ccoc2)C1=O	TPT1 inh 106 | TPT1 inh confirm inactive | RNase T1 inh inactive
O=C(/C=C/c1ccc(F)cc1)NC(=S)N1C[C@H]2C[C@H](C1)c1cccc(=O)n1C2	none
COc1ccc2[nH]c3c(c2c1)CCNC3C (centres undefined)	none
O=C(O)c1ccccc1-c1ccc(C=C2C(=O)N(c3ccccc3)C(=S)N(c3ccccc3)C2=O)o1	none
CC(C)c1ccc(N2C(=O)NC(=O)/C(=C/C=C/c3ccco3)C2=O)cc1	Myeloid diff 2 active, TPT1 inh 102, HNF4A DNA FP 66 (not shown: Rpn11 inh) | TPT1 inh confirm 70 | RNase T1 inh 72
COc1cc(/C=C2\C(=O)NC(=O)N(c3ccc(C)cc3)C2=O)cc(OC)c1O	TPT1 inh 31 | TPT1 inh confirm inactive | RNase T1 inh inactive
Cn1cccc1/C=C1\C(=O)NC(=O)N(Cc2ccccc2)C1=O	TPT1 inh 25 | TPT1 inh confirm inactive | RNase T1 inh 34
CCc1ccc(N2C(=O)NC(=O)/C(=C\C=C\c3ccco3)C2=O)cc1	TPT1 inh 58 (not shown: Rpn11 inh) | TPT1 inh confirm 51 | RNase T1 inh 68
O=[N+]([O-])c1cc2c(cc1CNCCc1ccc3c(c1)OCO3)OCO2	TPT1 inh 32 | TPT1 inh confirm inactive | RNase T1 inh inactive
COc1cc(/C=C/c2nc3ccccc3c(=O)n2-c2ccccc2O)ccc1O	TPT1 inh 26 (not shown: Rpn11 inh) | TPT1 inh confirm 45 | RNase T1 inh 49
COc1cc(/C=C2/C(=O)NC(=O)N(c3ccc(C)cc3)C2=O)cc(OC)c1OC	none
C=CCN1C(=O)NC(=O)/C(=C/c2ccc(N(C)C)c(Br)c2)C1=O	none
C=CCn1c(O)c(C(C)=NCCC2=CCCCC2)c(=O)[nH]c1=O	none
COC(=O)C1=C(c2ccc(OC)c(OC)c2)C[C@@H]2CC[C@H]1N2C(=O)NCCCOC(C)C	none (no result: TPT1 inh)
CN(C)c1ccc(C=C(C#N)C#N)cc1	TPT1 inh 40 | TPT1 inh confirm 48 | RNase T1 inh 60
CCOC(=O)[C@]12Cc3cc(OC)ccc3[C@H]1N(C(C)C)C(=O)c1cc(OC)ccc12	none (no result: TPT1 inh, Rpn11 inh)
O=C1NC(=O)N(c2cccc(Br)c2)C(=O)/C1=C/c1ccsc1	TPT1 inh 91 | TPT1 inh confirm 70 | RNase T1 inh 72
CC(=O)N1Cc2cnnn2-c2ccccc2C1C#N (centres undefined)	none (no result: TPT1 inh)
O=C1CC(=O)N(c2ccc(Cl)cc2)C(=O)N1	none
Cc1ccc(OP2(=O)Nc3cc(C)c(C)cc3S2)cc1 (centres undefined)	none (no result: TPT1 inh)
N#CC(C#N)=Cc1ccc(-c2ccccc2)o1	TPT1 inh 37 (no result: Myeloid diff 2, HNF4A DNA FP, Rpn11 inh) | TPT1 inh confirm 36 | RNase T1 inh 64
CN1C(=O)C(=Cc2ccc(N3CCOCC3)o2)C(=O)N(C)C1=O	TPT1 inh 136 (not shown: Rpn11 inh) | TPT1 inh confirm 148 | RNase T1 inh 145
O=C(Cn1ncn2c(cc3cc(F)ccc32)c1=O)N1CCC2(CC1)OCCO2	none
C=CCNC(=S)/N=C/c1c(O)[nH]c(=O)[nH]c1=O	TPT1 inh 26 | TPT1 inh confirm inactive | RNase T1 inh 23
CCN(CC)c1ccc(N=Cc2c(O)n(-c3ccc(OC)cc3)c(=O)[nH]c2=O)cc1	TPT1 inh 56 | TPT1 inh confirm inactive | RNase T1 inh inactive
CCOC(=O)[C@]12Cc3c(cc(OC)c(OC)c3OC)[C@H]1N(CCC(=O)OC)C(=O)c1ccccc12	none (no result: TPT1 inh, Rpn11 inh)
c1ccc2nc(N3CCNCC3)ccc2c1	none
COc1ccccc1-n1c(/C=C/c2ccc(O)cc2)nc2ccccc2c1=O	none
Cc1ccc(N2C(=O)NC(=O)/C(=C/C=C/c3ccco3)C2=O)cc1	TPT1 inh 28 | TPT1 inh confirm 35 | RNase T1 inh 52
N#CC1c2ccccc2-n2nncc2CN1C(=O)CCc1ccccc1 (centres undefined)	none (no result: TPT1 inh)
CN(C)CCN=Cc1c(O)n(Cc2ccc3c(c2)OCO3)c(=S)[nH]c1=O	none
N#CC(C#N)=Cc1ccc(N2CCCC2)cc1	TPT1 inh 63 | TPT1 inh confirm 69 | RNase T1 inh 84
Cc1cc(C)cc(N2C(=O)NC(=O)/C(=C\C=C\c3ccco3)C2=O)c1	TPT1 inh 47 | TPT1 inh confirm 45 | RNase T1 inh 62
CCn1c(O)c(/C=N/NC(=O)c2ccncc2)c(=O)[nH]c1=S	none
